The whole screen tested about 63,000 compounds, of which about 1,100 (1.7%) were called active. The full list was thinned out, with actives kept by preference. Measured potencies and affinities stand elsewhere. Unmarked numbers belong to inactive results.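 How the source made its calls: active means compounds whose percent cytotoxicity in the single-dose primary screen, scaled between solvent and toxic-drug controls, exceeds 50; inactive means the rest.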

This assay in a line: viability loss of HPDE-C7K cells – cell-based, fluorescence, HTS, primary screen (AID 431).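 Further: 0% = DMSO solvent wells and 100% = doxorubicin-treated wells.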 The conditions noted are these: HPDE-C7K KRASV12 cells, Alamar Blue viability, 48 h; at 10 µM; active compounds read high.
For `COc1ccc(CCNC(=O)c2ccncc2)cc1OC`, the cytotoxicity was -13.2%.

For the compound `COC(=O)Cc1cc(=O)n(-c2ccccc2)[nH]1`, the cytotoxicity was -4.1%.

Take `O=C(CC(SCc1ccco1)c1ccc(O)cc1)c1cccs1` (configuration not stated): the cytotoxicity was 57.7% (active).

Regarding `Cc1ccc(S(=O)(=O)NC(C)C(=O)NC2CCCCCC2)cc1` (configuration not stated), the cytotoxicity was 1%.

For the compound `O=C1NCCCC2c3c(cc(Br)c(O)c3Br)OC12N1CCOCC1` (configuration not stated), the cytotoxicity is -3.5%.

Consider `COc1cccc(CNC(=O)C2CCN(Cc3cnn(-c4ccccc4)c3-n3cccc3)CC2)c1`, for which the cytotoxicity is 5.5%.

Take `CCOc1ccc(S(=O)(=O)Nc2cc(OC)ccc2OC)cc1`: the cytotoxicity was 75.9% (active).

For `COCCN(CC(=O)NCc1ccccc1)C(=O)CCC(=O)Nc1ccccn1`, the cytotoxicity is 4.7%.

As to `CSC1=C(C#N)C(C)C2=C(CC(C)(C)CC2=O)N1` (configuration not stated), the cytotoxicity was -15.4%.

Regarding `NC1=NC2(CCCCC2)n2c(nc3ccccc32)N1`, the cytotoxicity was 19%.

Consider `Cn1c(=O)c(C(=O)NC2CCCCCCC2)c(O)c2ccccc21`, for which the cytotoxicity is 13.6%.

`CCOc1ncccc1C(=O)OCC(=O)c1ccc[nH]1`: the cytotoxicity is 2.7%.

Take `O=C(C(Cc1ccccc1)n1cccc1)N1CCc2ccccc21` (configuration not stated): the cytotoxicity is -1.9%.

As to `OC1C=CSc2nc3ccccc3n21` (configuration not stated), the cytotoxicity was -17.8%.

As for `Cc1cccc2cc3c(N)c(C(=O)N4CCOCC4)sc3nc12`, the cytotoxicity is 68.7% (active).

For `Cn1cc(Cl)c(C(=O)Nc2cccc(Cl)c2Cl)n1`, the cytotoxicity is -18.7%.

In the case of `COc1cc(C(=O)N2CCN(c3cc(Cl)ccc3Cl)CC2)cc(OC)c1OC`, the cytotoxicity was 65.3% (active).

`COc1ccc(NC(=O)N2CCn3c2nc2ccccc23)cc1`: the cytotoxicity was -17.6%.

On to `Cc1cc(-n2c(=O)c(C#N)cc3c(=O)n4ccccc4nc32)no1`, for which the cytotoxicity is -4.7%.

On to `Cc1cc(=O)[nH]c2ccccc12`, for which the cytotoxicity was -5.7%.

On to `O=S(=O)(Cc1ccccc1)N1CCn2c(nc3ccccc32)C1`, for which the cytotoxicity is 9.3%.

Take `Fc1cccc(F)c1CN1CCN(c2ncccn2)CC1`: the cytotoxicity was -1.5%.

On to `CCOc1ccc(-c2cc(C(=O)N3CCN(c4ccccn4)CC3)c3ccccc3n2)cc1`, for which the cytotoxicity was 53% (active).

On to `COC(=O)c1ccc(NS(=O)(=O)c2ccc(OC)cc2)cc1`, for which the cytotoxicity was -10.3%.

`COc1ccc(N(CC(=O)Nc2cc(Cl)ccc2OC)S(=O)(=O)c2c(C)noc2C)cc1`: the cytotoxicity is 77.1% (active).

Turning to `C=CCOc1ccccc1/C=N/O`, the cytotoxicity is -4.8%.

`COc1ccc(Cl)cc1NC(=O)c1cccnc1`: the cytotoxicity was -1.6%.

In the case of `COC(=O)c1cc(-c2c(C)oc3cc(OC(C)C)ccc3c2=O)c(C)o1`, the cytotoxicity was -13.5%.

Consider `CCn1c(SCC(=O)c2cc(OC)ccc2OC)nc2c1c(=O)n(C)c(=O)n2C`, for which the cytotoxicity is -4.8%.

`COc1ccc(-c2nnn(CC(=O)c3ccc4c(c3)OCCO4)n2)cc1OC`: the cytotoxicity is 0.3%.

As for `CC(C)C(CC(=O)N1CCCCC1)C1CCOC(C)(C)C1` (configuration not stated), the cytotoxicity is -5.8%.

For `O=C(Nc1nccs1)c1ccc(COc2ccc(F)cc2)o1`, the cytotoxicity is 5%.

On to `CCCCCn1c(N)c(C#N)c2nc3ccccc3nc21`, for which the cytotoxicity is 2.3%.

For the compound `CCC(C)Sc1nnc(Cc2cc(=O)[nH]c(=O)[nH]2)n1-c1ccc(F)cc1` (configuration not stated), the cytotoxicity was -12.7%.

For the compound `O=C(NC1CCCCC1)C1CCCN1C(=O)NCc1ccccc1` (configuration not stated), the cytotoxicity is 11.8%.

On to `C=CCc1ccccc1OCC(O)CN1CCN(c2ccc(OC)cc2)CC1` (configuration not stated), for which the cytotoxicity is 9.3%.

Turning to `CCC(C)Nc1nc(-c2cccc(OC)c2O)nc2ccccc12` (configuration not stated), the cytotoxicity is 114% (active).

Regarding `CCC(C)C(=O)Nc1c2c(nc3c1CCC3)CCCC2` (configuration not stated), the cytotoxicity is -5.8%.

For `Fc1ccc(-c2nnc(SCc3ncc(-c4ccccc4)o3)n2CC2CCCO2)cc1` (configuration not stated), the cytotoxicity was -17.5%.

As for `Cc1c(-c2nc(N)nc(Nc3ccccc3)n2)oc2ccccc12`, the cytotoxicity is 68.7% (active).

For `O=C(CN(Cc1ccccc1F)S(=O)(=O)c1ccc(Cl)cc1)NCCCO`, the cytotoxicity was -0.2%.

For the compound `O=C1SC(SCc2ccccc2)=N/C1=C\c1ccco1`, the cytotoxicity is 42.6%.

Regarding `CCCCOC(=O)c1ccc(NC(=O)c2cnccn2)cc1`, the cytotoxicity is 10.3%.

Take `CCCN1Cc2cccc(C(=O)Nc3cc(OC)cc(OC)c3)c2C1=O`: the cytotoxicity was 16.6%.

Take `CCOC(=O)Nc1ccc2c(c1)N(C(=O)CCN(C)C)c1ccccc1S2`: the cytotoxicity was 15%.

On to `Cc1nc(NC(=O)c2ccco2)sc1C(=O)Nc1ccc(Br)cc1`, for which the cytotoxicity was 84% (active).

As to `Cc1ccc(N2CCN(CC(O)COC3CCCCC3)CC2)cc1` (configuration not stated), the cytotoxicity is 42.6%.

For the compound `COc1ccc(C2C(C(=O)Nc3ccccc3OC)=C(C)Nc3ncnn32)cc1` (configuration not stated), the cytotoxicity was -6.4%.

With `Cc1cc(-c2ccccc2)c(C#N)c(N)n1`, the cytotoxicity was 12.6%.

Take `Cc1nc(NC2=NCN(Cc3ccc4c(c3)OCO4)CN2)nc2ccccc12`: the cytotoxicity is 15.2%.

As to `O=C1c2oc3ccc(F)cc3c(=O)c2C(c2ccncc2)N1CCN1CCOCC1` (configuration not stated), the cytotoxicity was -11.5%.

Turning to `COc1ccccc1C1C2CCCCC2(O)CCN1CC(=O)Nc1ccccc1` (configuration not stated), the cytotoxicity is -7.4%.

`Cc1ccc(C(=O)CC(C(=O)O)n2cccn2)cc1` (configuration not stated): the cytotoxicity was -4.8%.

Turning to `Cc1cccc2cc(C(c3nnnn3CC3CCCO3)N3CCc4ccccc4C3)c(=O)[nH]c12` (configuration not stated), the cytotoxicity is -7.5%.

On to `CCOC(=O)c1nnn(-c2nonc2N)c1COc1ccccc1`, for which the cytotoxicity is -16.7%.

For `Cc1cc(C)c2ccc(N)nc2c1O`, the cytotoxicity is 121% (active).

`Clc1ccc(Cn2ncc3c(NCc4ccco4)ncnc32)c(Cl)c1`: the cytotoxicity was 60.9% (active).

Take `O=C1Nc2ccccc2C12OCC(COc1ccc(Cl)cc1)O2` (configuration not stated): the cytotoxicity was 36.3%.

For `N=c1c(C(=O)NC2CCCC2)cc2c(=O)n3ccccc3nc2n1CCN1CCOCC1`, the cytotoxicity is -8.1%.

As for `CCOC(=O)CN1C(=O)C(O)(CC(=O)c2ccco2)c2ccccc21` (configuration not stated), the cytotoxicity was -77.9%.

Consider `O=C(NCC1CCCO1)c1csc2c1CCCCC2` (configuration not stated), for which the cytotoxicity is -11.1%.

Take `CC(=O)c1sc(NC(=O)c2ccc(Cn3cc(Br)cn3)o2)nc1C`: the cytotoxicity was 1.1%.

Turning to `CCOC(=O)N1CCC(NC(=O)c2cc(S(=O)(=O)N3CCC4(CC3)OCCO4)ccc2F)CC1`, the cytotoxicity was -4.2%.

Consider `Cc1cccc(-n2c(CCCN3C(=O)c4ccccc4C3=O)nc3ccccc3c2=O)n1`, for which the cytotoxicity is -9.8%.

Turning to `CCOC(=O)c1cc(C)n(CCc2ccccc2)c1C`, the cytotoxicity is 0.4%.

With `Cc1[nH]n2c(=O)cc(C(C)C)nc2c1-c1ccccc1`, the cytotoxicity was 28.7%.

For `Clc1ccc2[nH]c3c(NCC4CCCO4)ncnc3c2c1` (configuration not stated), the cytotoxicity is 57.6% (active).
